# Data as given in the supplement of paper PMC6555819.
# Legend:
# Assay in all cases: PBM binding z-score (relative to random genomic background probes); higher = stronger binding; sequences stand for … in GC…GCGATTGACAGCGTAGAATGAAGG
# [1] = test system: PPARg:RXRa DBDmut IVT, anti-RXR (DBD mutation: RXRa K156A/R161A, NR concentration 270 nM, RXRa partner concentration 90 nM)
# Method in brief: (§1)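 Regression normalization was applied to scanned fluorescence from custom Agilent 4×180K protein-binding microarrays. Before scanning, arrays were incubated 1 h with ligand-free nuclear receptor dimers, and binding was detected with antibodies against each partner (one per run). Binding z-scores use the random background probes as reference.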
# [2] = test system: PPARg:RXRa IVT, anti-PPARg (NR concentration 270 nM, RXRa partner concentration 90 nM)
# Method in brief: as §1
# [3] = test system: PPARg DBDmut:RXRa IVT, anti-PPARg (DBD mutation: PPARg1 K132A/R137A, NR concentration 270 nM, RXRa partner concentration 90 nM)
# Method in brief: as §1
# [4] = test system: PPARg DBDmut IVT, anti-PPARg (DBD mutation: PPARg1 K132A/R137A, NR concentration 270 nM)
# Method in brief: as §1
# [5] = test system: PPARg homodimer (NR concentration 180 nM)
# Method in brief: as §1
# [6] = test system: PXR:RXRa (NR concentration 270 nM, RXRa partner concentration 90 nM)
# Method in brief: as §1
# [7] = test system: PXR homodimer (NR concentration 270 nM)
# Method in brief: as §1
# [8] = test system: RARa:RXR (NR concentration 270 nM, RXRa partner concentration 90 nM)
# Method in brief: as §1
# [9] = test system: RARa homodimer (NR concentration 270 nM)
# Method in brief: as §1
# [10] = test system: RARb:RXRa (NR concentration 270 nM, RXRa partner concentration 90 nM)
# Method in brief: as §1
# [11] = test system: RARb homodimer (NR concentration 270 nM)
# Method in brief: as §1
# [12] = test system: RARg:RXRa (NR concentration 270 nM, RXRa partner concentration 90 nM)
# Method in brief: as §1
# [13] = test system: RARg homodimer (NR concentration 270 nM)
# Method in brief: as §1
# [14] = test system: RXRa DBDmut IVT, anti-RXR (DBD mutation: RXRa K156A/R161A, NR concentration 90 nM)
# Method in brief: as §1
# [15] = test system: RXRa homodimer (NR concentration 180 nM)
# Method in brief: as §1
# [16] = test system: THRa:RXRa (NR concentration 90 nM, RXRa partner concentration 90 nM)
# Method in brief: as §1
# [17] = test system: THRa homodimer (NR concentration 90 nM)
# Method in brief: as §1
# [18] = test system: VDR homodimer (NR concentration 270 nM)
# Method in brief: as §1
Sequence,PBM binding z-score [1],PBM binding z-score [2],PBM binding z-score [3],PBM binding z-score [4],PBM binding z-score [5],PBM binding z-score [6],PBM binding z-score [7],PBM binding z-score [8],PBM binding z-score [9],PBM binding z-score [10],PBM binding z-score [11],PBM binding z-score [12],PBM binding z-score [13],PBM binding z-score [14],PBM binding z-score [15],PBM binding z-score [16],PBM binding z-score [17],PBM binding z-score [18]
GCTTACGGGTCAAAGGTAATAGCATGAATAGAAT,4.96,5.28,1.42,0.842,1.61,4.26,-0.182,6.23,0.248,3.87,2.5,5.3,4.22,1.97,6.87,3.07,-0.169,1.06
CCAAGTTGGTCAGGAGGTCACACACCGGATATGA,2.06,3.44,0.859,0.385,2.39,4.24,0.876,4.41,0.729,3.8,4.38,5.05,4.59,1.39,4.6,3.5,1.96,2.65
CGTCAAAGTTCAAGGTAACGTTACAGAAAGCAGC,1.03,2.42,0.621,1.08,3.53,4.49,3.12,3.46,2.12,5.26,4,5.44,6.2,4.52,4.96,2.94,1.13,3.32
AGAACGAGGGCACGCTAAGTTGATAGCAGAGTAG,4.41,3.93,1.79,0.754,0.364,1.11,0.0616,1.3,-0.579,2.51,1.19,2.2,2.4,1.74,1.49,1.97,0.0343,1.42
CCGACTGGGGTAGAAAGGTTACCATACCATCCGG,0.466,1.2,-1.23,-0.59,1.69,1.32,-0.0597,2.45,0.375,1.72,2.13,1.97,1.04,-1.26,2.35,1,-0.443,-0.2
ATCTCTAGGGAAAAGTTCAGTGAATCCCGAGGAT,-0.096,1.64,0.313,0.383,0.686,1.42,0.706,0.616,0.196,1.77,2.03,1.23,1.69,0.323,0.636,0.24,-0.457,1.22
TCTCGGATGACACGAAGGTCAGAGCTTTCCAGAG,1.37,0.539,-0.684,-0.814,0.961,1.62,0.0323,2.3,-0.214,2.55,3.15,2.66,2.31,0.542,2.48,1.68,0.229,0.13
ACTATTAGTTGAGCCGAGGGCAACCGATAGGTTG,-0.387,0.273,0.194,-0.123,-0.122,1.43,0.308,0.433,0.387,1.21,1.35,0.604,0.752,0.39,0.52,2.57,0.523,0.692
CGTCCAAGGTCAAAAGTCAGTGAAGAGATGACGG,2.6,3.24,0.212,-0.048,1.17,3.92,0.638,4.84,0.448,4.63,3.25,5.69,5.8,3.57,6.1,3.41,1.3,1.86
CCTACTGGGCCACGAAAGGTCATAGATTCAGTGA,5.75,6.04,0.35,1.08,3.16,4.97,0.915,5.39,0.471,4.03,4.58,4.73,4.53,-0.0363,4.95,3.84,0.901,1.31
CCTACTGGGCCATTCAGAGGTCATAGATCATATG,4.09,4.44,0.601,-0.0592,2.01,4.2,1.2,4.42,0.421,2.97,3.97,4.15,2.99,0.411,3.98,3.27,1.4,2.6
CCAGACAGGTGAGTAGGTAACTCAGCCTCGATTA,2.01,1.66,-0.259,-0.369,1.08,-0.277,-0.0681,0.388,0.546,0.279,0.326,0.196,0.224,0.331,0.246,0.0417,0.159,-0.162
CCTCGGAGGACAGAAGTTCAGAGCTGTCCGCTTT,-0.783,-0.951,-1.61,-1.82,-0.0548,0.556,-0.104,-0.223,-0.677,1.59,1.88,1.28,1.36,0.706,-0.0645,0.325,-0.73,0.521
ACTTACGGGACAACGAGGTTATAGCACGCGTATA,0.742,0.83,0.547,1,0.641,0.83,0.728,0.933,0.919,1.03,1.17,0.768,1.24,0.749,1.03,1.69,0.953,1.94
GCGACTGGCGCAAAGCAGGTTACCATAAGGTTGG,-0.223,-0.321,-1.05,-1.11,-0.736,-0.34,-0.486,-0.0579,-0.958,-0.386,-0.0806,-0.27,-0.774,-0.791,-0.0574,0.636,-0.543,-0.861
CAAACTACGTCACCGGAAGGTCAAAGTCCGCATG,0.517,1.61,0.449,1.03,2.68,3.83,1.39,4.14,1.23,3.3,4.23,4.01,2.91,0.765,3.55,2.88,1.47,2.03
